# Compound activity (PubChem BioAssay)
# In the library only some 28% were active in any assay of this set; here they are far more common.
# CD11b adhes inh: CD11b/CD18-fibrinogen binding inhibition. K562 CD11b/CD18 adhesion to fibrinogen, ATPlite luminescence; Mn2+ added to activate the integrin. inhibition, % at 10 µM. actives 0.54% (n = 93,000);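 active means primary inhibition of 50% or more at 10 µM, then 40% or more on retest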
# CYP2C9 activ: CYP2C9 (human) activation; activation factor at 5 µM; P11712; recombinant CYP2C9, luciferin-H conversion, luminescence; hits give high values; factor 1 = untreated enzyme, 0 = blocked; actives 1.4% (n = 96,000);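 active means activation factor of 2 or more for CYP2C9 at a 5 µM dose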;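 further: 0 = sulfaphenazole-blocked wells and 1 = vehicle-only wells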
# CD11b adhes enh: CD11b/CD18-fibrinogen binding enhancement | P05107+P11215 | K562 CD11b/CD18 adhesion to fibrinogen, ATPlite luminescence | activation, % at 10 µM | actives 0.07% (n = 93,000);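 active means 10 µM primary screen giving 50% or more activity, confirmed by 40% or more on retest at that dose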
# CYP2C19 inh: blocks human cytochrome P450 2C19. AID 778. CYP2C19 Supersomes, luciferin-H EGE luminescence, 30 min. P33261. actives 21% (n = 96,000). inhibition, % at 5 µM;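 active means CYP2C19 inhibition above a set limit at 5 µM in the primary screen, cut at about 50% in these data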;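 further: plate controls were negative control wells for no effect and 2.5 mM tranylcypromine positive control for full effect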
# Target sequence (P33261 whole entry, looked up): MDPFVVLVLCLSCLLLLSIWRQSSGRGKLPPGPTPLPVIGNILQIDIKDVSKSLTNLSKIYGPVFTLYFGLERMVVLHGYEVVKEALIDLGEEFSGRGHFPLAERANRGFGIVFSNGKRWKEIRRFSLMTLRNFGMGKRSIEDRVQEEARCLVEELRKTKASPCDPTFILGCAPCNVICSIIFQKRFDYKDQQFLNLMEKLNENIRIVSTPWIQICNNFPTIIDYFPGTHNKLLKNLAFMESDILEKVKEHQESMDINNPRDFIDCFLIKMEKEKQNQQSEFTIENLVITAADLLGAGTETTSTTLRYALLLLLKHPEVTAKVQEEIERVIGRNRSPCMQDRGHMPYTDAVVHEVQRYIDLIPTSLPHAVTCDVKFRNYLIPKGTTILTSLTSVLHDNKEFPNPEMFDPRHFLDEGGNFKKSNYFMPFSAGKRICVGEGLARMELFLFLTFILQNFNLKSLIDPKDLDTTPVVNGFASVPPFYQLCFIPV
# CYP2C19 activ: activators of human cytochrome P450 2C19; P33261; recombinant CYP2C19, luciferin-H EGE luminescence; hits give high values; 0 = fully inhibited enzyme, 1 = untreated enzyme; activation factor at 5 µM; 96,000 tested, under 10 active; AID 1025;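 active means activation factor of at least 2 at 5 µM in the primary screen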;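 further: 0 = wells with 2.5 mM tranylcypromine and 1 = vehicle-only wells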
# CYP2C9 inh: inhibitors of human CYP2C9. actives 20% (n = 96,000). inhibition, % at 5 µM. AID 777. P11712. CYP2C9 Supersomes, luciferin-H conversion, luminescence;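 active means blocking of liver enzyme CYP2C9 beyond about 50% at 5 µM, limit read from the data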
# * = called active by the depositor; . = not tested or not shown.
SMILES,CD11b adhes inh,CYP2C9 activ,CD11b adhes enh,CYP2C19 inh,CYP2C19 activ,CYP2C9 inh
O=C(NC(=S)N(CCCCO)C1CCCCC1)c1sc2ccccc2c1Cl,.,0.5,.,36,0.6,54*
S=C(c1ccc2c(c1)OCO2)N1CCCC1,-28,1,-5,41,0.6,2
COc1ccc(C)cc1-n1nnnc1SCC(=O)NC(=O)NCc1ccco1,-3,1.1,32,34,0.7,-10
CCOC(=O)c1c(C(F)(F)C(F)(F)C(F)(F)C(F)(F)F)n[nH]c1C,-19,0.1,6,95*,0.1,92*
NC(=O)C1CCN(C(=S)c2cccs2)CC1,-29,1,7,23,0.8,3
O=C(CCS(=O)(=O)c1cccs1)N1CCCC1,.,0.9,.,-4,1,14
Cc1ccc(OCC(=O)NCC(=O)Nc2ccc(F)c(F)c2F)c([N+](=O)[O-])n1,5,.,-1,.,.,.
O=C(CCN1CCC(c2ccccc2)C1)c1ccc2c(c1)OCCO2 (stereo unspecified),14,1.3,-1,-5,1.1,-30
Cc1onc(-c2c(Cl)cccc2Cl)c1C(=O)NCc1ccco1,-5,0.2,-1,89*,0.1,81*
O=[N+]([O-])c1ccc(NC(=S)N/C(=N/CS(=O)(=O)c2ccccc2)c2ccccc2)cc1,4,0.4,-2,29,0.7,58*
COC(=O)C1=C(CSc2nc3ccccc3o2)NC(=O)NC1c1cc(C)ccc1C (stereo unspecified),2,0.2,-1,77*,0.2,78*
COc1cccc(N2CCN(C(=O)c3ccc(N4C(=O)NC5CC4(C)Oc4ccccc45)cc3)CC2)c1 (stereo unspecified),4,0.9,-3,16,0.8,11
O=C(CN1CCOCC1)Nc1cccc(C(=O)Nc2cccc(C(F)(F)F)c2)c1,-10,0.5,4,25,0.8,52*
CCOC(=O)COc1c(OC)cc(Cl)cc1C1NC(=O)NC(C)=C1C(C)=O (stereo unspecified),7,0.3,0,65*,0.4,70*
CC(=O)OCN(C#N)c1nc(N(C)C)nc(N(C)C)n1,-6,1.9,-8,26,0.7,-87
Cc1c(N=Cc2nc3ccccc3[nH]2)c(=O)n(-c2ccccc2)n1C,31,0.9,-3,9,0.9,6
CCOC(=O)N1CCN(C(=O)c2cc3cc(Br)ccc3oc2=O)CC1,-7,1,-1,13,0.9,2
O=C(NNC(=O)C1CCN(Cc2ccccc2)CC1)c1cccc(Cl)c1,-2,0.8,-1,11,0.9,17
CCN(CCNC(=O)CN(C)S(=O)(=O)c1cccc2nsnc12)c1ccccc1,27,0.4,0,89*,0.1,59*
COc1ccc(N/N=C(\C=N\O)C(=O)c2ccc(OC)cc2)cc1,-4,0.1,1,75*,0.3,88*
N#Cc1c(SCc2ccccc2)nc(N2CCOCC2)c2c1CCCC2,1,0.1,2,35,0.7,92*
Cc1nc2sc(C(c3ccc(Cl)cc3)N3CC(C)OC(C)C3)c(O)n2n1 (stereo unspecified),-17,1,0,20,0.8,-4
O=C(O)c1ccc(NS(=O)(=O)c2cc(Cl)ccc2Cl)cc1O,-14,0.8,0,-1,1,20
CCOC(=O)N1CCN(C(=O)c2ccc(CS(=O)(=O)c3ccccc3OC)o2)CC1,0,0.8,-3,-3,1,22
Cc1cc2nc(-c3ccc(SCC(=O)N4CCN(C(=O)c5ccco5)CC4)nc3)[nH]c2cc1C,.,0.2,.,72*,0.3,84*
SMILES,CD11b adhes inh,CYP2C9 activ,CD11b adhes enh,CYP2C19 inh,CYP2C19 activ,CYP2C9 inh
CC(C)NC(=O)COc1ccc(Cl)cc1Cl,6,0.9,-2,46,0.5,10
COc1cccc(C(=O)N2CCN(C(=O)c3cccc4ccccc34)CC2)c1OC,2,0.6,-2,10,0.9,36
CCOc1ccc(NC(=O)CSc2nnc(-c3ccncc3)n2CC2CCCO2)cc1 (stereo unspecified),-2,0.5,2,29,0.7,49
O=C(c1ccc(S(=O)(=O)N2CCOCC2)cc1)N1CCc2ccccc2C1,-2,1,-3,1,1,-1
O=C(CN1C(=O)NC2(CCOc3ccccc32)C1=O)Nc1ccc2c(c1)OCCO2 (stereo unspecified),-25,0.5,-2,4,1,50*
COc1ccccc1OCc1nnc(SCC(=O)NCc2ccco2)n1Cc1ccco1,16,0.4,0,62*,0.4,58*
CCN(CC)C(=O)c1cc2sc3ccccc3c2s1,12,2.4*,0,27,0.7,-136
Cc1ccc2cc(C)c3nnc(SCC(=O)Nc4nc5c(s4)CCCC5)n3c2c1,1,0.4,6,57*,0.4,61*
CSCc1c(C(=O)NC2CCCc3ccccc32)oc2ccccc12 (stereo unspecified),10,0.4,-1,-15,1.2,55*
O=C1CCCC2=C1C1(CCCC1)N=C(Nc1nc3ccccc3s1)N2,16,1.2,-5,-17,1.2,-18
O=S(=O)(Nc1ncnc2sc3c(c12)CCC3)c1ccc(Cl)s1,87*,0.2,-10,6,0.9,81*
Cc1cccc(CCNS(=O)(=O)c2cnc[nH]2)c1,-19,0.1,-2,61*,0.4,92*
CO/N=C/NC(=O)NOCc1ncc(C(F)(F)F)cc1Cl,4,1.2,-6,39,0.6,-18
COc1ccccc1-c1nnc(SCC(=O)c2ccc(C3CCCCC3)cc2)n1Cc1ccco1,1,0.1,2,80*,0.2,86*
Cc1nc2ccccc2c2c1C(=O)N(Cc1cccnc1)C2=O,3,0.5,-6,97*,0,46
COc1ccccc1N1CCN(C(=O)C2CCC(Cn3c(=S)[nH]c4ccccc4c3=O)CC2)CC1 (stereo unspecified),3,1,-3,-2,1,1
Cc1ccc(S(=O)(=O)Cn2nnnc2C(C(C)C)N2CCc3ccccc3C2)cc1 (stereo unspecified),4,0.7,1,32,0.7,25
Cc1cc(=O)[nH]c(SCC(=O)Nc2ccc(Br)cc2)c1C#N,93*,0.1,-6,95*,0.1,93*
CC(C)NC(=O)CC(=O)N/N=C/c1ccc(F)cc1,.,0.8,.,1,1,22
COc1ccccc1C(=O)N1CCCC(c2nc(-c3cc(OC)c(OC)c(OC)c3)no2)C1 (stereo unspecified),1,0.6,9,59*,0.4,45
CS(=O)(=O)NC1CCN(Cc2ccccc2)CC1,-2,0.5,4,1,1,46
CCOc1ccccc1OCCCC(=O)N1CCN(S(=O)(=O)c2ccc(C)cc2)CC1,-18,0.5,6,86*,0.1,46
COC(=O)c1ccccc1NC(=O)C1CCN(S(=O)(=O)c2cc(C)ccc2OC)CC1,34,0.1,4,86*,0.1,88*
